High-throughput results as filed in PubChem.
ELG1 genotox – induces genotoxicity in HEK293T cells with luciferase-tagged ELG1; HEK293T ELG1-luciferase reporter, luminescence, 16 h; Potency, µM (highest dose often 46 µM), actives largely listed as activators; 330,000 tested, 1.3% active; AID 504466; further: nearly all actives have a fitted effect of over 60% in size
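After overnight (16 hr) compound treatment at 37 °C, ELG1-luciferase HEK293T cells were lysed with ONE-Glo; luminescence quantified 30 min later at room temperature.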
FLuc counter – inhibits or activates purified firefly luciferase, miR-21 counter-screen | Potency, µM (doses to about 57.5 µM), most hits filed as inhibitors | purified FLuc, Km substrates, luminescence inhibition | 360,000 tested, 6.9% active | P08659 | AID 588342; further: nearly all actives have a fitted effect of over 55% in size
Target sequence (P08659 whole entry, looked up): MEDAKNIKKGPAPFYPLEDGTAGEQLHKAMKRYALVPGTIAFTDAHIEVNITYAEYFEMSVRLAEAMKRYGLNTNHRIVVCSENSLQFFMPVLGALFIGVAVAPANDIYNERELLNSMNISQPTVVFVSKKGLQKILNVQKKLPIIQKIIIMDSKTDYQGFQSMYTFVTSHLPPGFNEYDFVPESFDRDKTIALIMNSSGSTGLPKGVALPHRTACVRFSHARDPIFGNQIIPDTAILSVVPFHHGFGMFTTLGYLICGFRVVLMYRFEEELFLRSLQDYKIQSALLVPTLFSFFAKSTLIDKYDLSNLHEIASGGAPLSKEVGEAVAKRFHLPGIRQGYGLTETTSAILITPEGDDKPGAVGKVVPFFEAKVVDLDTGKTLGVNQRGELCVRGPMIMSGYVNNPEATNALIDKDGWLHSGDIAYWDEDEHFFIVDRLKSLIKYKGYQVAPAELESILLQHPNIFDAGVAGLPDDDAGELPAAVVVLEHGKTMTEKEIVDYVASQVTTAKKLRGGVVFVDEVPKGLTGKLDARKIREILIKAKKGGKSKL
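Purified P. pyralis luciferase (10nM final) with 10uM D-luciferin and 10uM ATP (Km levels) in 50mM Tris acetate pH 7.5, 10mM Mg acetate, 0.01% Tween-20, 0.05% BSA; qHTS 6-point titration, ~60 µM downward; luminescence read.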
NPC1 promoter act – activators of NPC1 promoter; Huh7 NPC1 promoter luciferase reporter, 24 h; 320,000 tested, 2.4% active; AID 485313; Potency, µM (doses to about 9.22 µM), hits mostly activators; further: nearly all actives have a fitted effect of over 60% in size
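Huh7 cells stably carrying NPC1 promoter–luciferase, plated in Opti-MEM with 10% FBS for 2 h, were exposed to compound in DMSO for 24 h at 37 °C; luciferase reagent was added for 10 min and luminescence read.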
Rab9 promoter act – activates the Rab9 promoter | 320,000 tested, 2.8% active | Potency, µM (highest dose often 9.22 µM), hits mostly activators | AID 485297 | Huh7 Rab9 promoter-luciferase reporter, luminescence, 24 h; further: nearly all actives have a fitted effect of over 60% in size
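Promoter activation is measured as luciferase luminescence in Huh7 cells stably transfected with a Rab9 promoter–luciferase construct, following 24 h compound exposure at 37 °C and 10 min reagent incubation at ambient temperature.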
SMN2 splice up – enhancers of SMN2 splice variant expression | HEK293 SMN2-luciferase splicing reporter, luminescence, 30-36 h | Potency, µM (titrated, usually from 46.1 µM), actives largely listed as activators | 210,000 tested, 2.8% active | AID 1458; further: nearly all actives have a fitted effect of over 55% in size
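HEK293 cells carry an SMN2 minigene-luciferase reporter in which exon 7 inclusion puts luciferase in frame. Cells were seeded at 2000 cells/well, attached for 10-12 hours, then exposed to compounds for 30-36 hours at 37C before ONE-Glo luminescence.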
Numbers stand for hits. A selection: hits, their analogues and other compounds. The true share with any hit is near 7.4%. The call rests on the fitted dose curve; in most records, active means well fitted curve in the direction sought with a large enough effect; inconclusive means small, poorly fitted or top-dose-only effect, or another doubt; inactive means no such curve, though single readings can be large; an effect the other way counts as inactive or inconclusive.

Screening O=C(N/N=C/c1ccc2ncccc2c1)c1ccco1 returned ELG1 genotox 2.6µM, FLuc counter 1.3µM, NPC1 promoter act inconclusive, Rab9 promoter act 0.32µM and SMN2 splice up 0.56µM.
`Cn1c(=O)[nH]c(=O)c2[nH]c(CN3CCN(C(=O)c4ccco4)CC3)nc21` gave ELG1 genotox inactive, FLuc counter inactive, NPC1 promoter act inactive, Rab9 promoter act inactive and SMN2 splice up inactive.
`CCN(CC)c1ccc(/C=N/OC(C)C(=O)Nc2ccc(C)cc2)cc1` (stereo not drawn) gave ELG1 genotox inactive, FLuc counter inconclusive, NPC1 promoter act inactive, Rab9 promoter act inactive and SMN2 splice up inactive.
`COc1ccc(C=Nc2ccc3[nH]ncc3c2)c(O)c1` gave ELG1 genotox inactive, FLuc counter 6.75µM, NPC1 promoter act inactive, Rab9 promoter act inactive and SMN2 splice up inactive.
Screening COc1ccccc1/C=C/C=C1\Oc2c(ccc(O)c2CN2CCN(CCO)CC2)C1=O returned ELG1 genotox inactive, FLuc counter 3.8µM, NPC1 promoter act inactive, Rab9 promoter act inactive and SMN2 splice up inactive.
For Cc1ccc(-n2ncc3c(N4CCN(Cc5ccccc5)CC4)ncnc32)cc1C the results were FLuc counter inactive.
`CC(C)(C)c1ccc(/C=N/N2C(=O)CSC2=S)cc1` gave ELG1 genotox inactive, FLuc counter 17µM, NPC1 promoter act inactive and Rab9 promoter act inactive.
`O=C(Nc1ccnn1C1CCN(C(=O)c2cnsn2)CC1)c1cccc(F)c1` gave ELG1 genotox inactive, FLuc counter inactive, NPC1 promoter act inactive and Rab9 promoter act inactive.
`NC(=O)C1CCN(c2nc(-c3ccc([N+](=O)[O-])cc3)cs2)CC1` gave FLuc counter inactive.
Screening COC(=O)c1sc2nc3c(cc2c1N)CCCC3 returned ELG1 genotox inconclusive, FLuc counter 3.01µM, NPC1 promoter act 1.41µM, Rab9 promoter act 0.501µM and SMN2 splice up 10µM.
For Oc1csc(Cc2nc(-c3ccccc3F)cs2)n1 the results were ELG1 genotox inactive, FLuc counter inactive, NPC1 promoter act inconclusive, Rab9 promoter act 5µM and SMN2 splice up inconclusive.
Screening Cc1ccc(-c2nc3ccc([N+](=O)[O-])cc3[nH]2)cc1 returned ELG1 genotox inconclusive, FLuc counter 0.849µM, NPC1 promoter act 1.58µM, Rab9 promoter act 1.58µM and SMN2 splice up 1.26µM.
O=C(Cc1cccs1)Nc1nc2ccccc2s1 was read as ELG1 genotox inactive, FLuc counter 15µM, NPC1 promoter act inconclusive, Rab9 promoter act 3.2µM and SMN2 splice up inactive.
`O=C1c2ccccc2C(=O)N1CCSc1ccccc1` gave ELG1 genotox 12µM, FLuc counter 4.3µM, NPC1 promoter act 2.8µM, Rab9 promoter act inconclusive and SMN2 splice up inconclusive.
O=C(Nc1ccc(-c2cn3ccsc3n2)cc1)C1CC1 was read as ELG1 genotox inconclusive, FLuc counter 2.7µM, NPC1 promoter act 2.2µM, Rab9 promoter act 1.6µM and SMN2 splice up inconclusive.
For C/C=N/NC(=O)c1cc(Br)ccc1O the results were ELG1 genotox inactive, FLuc counter inactive, NPC1 promoter act inactive, Rab9 promoter act inactive and SMN2 splice up inactive.
CCOC(=O)C1(Cc2ccccc2Cl)CCN(S(=O)(=O)N(C)C)CC1 was read as ELG1 genotox inactive, FLuc counter inactive, NPC1 promoter act inactive and Rab9 promoter act inactive.
Screening CCN1C=CC(=C2C(=O)c3ccccc3C2=O)C=C1 returned ELG1 genotox inconclusive, FLuc counter 0.085µM, NPC1 promoter act 0.0002µM, Rab9 promoter act 0.0003µM and SMN2 splice up 0.25µM.
O=C(Nc1ccon1)c1ccc(Br)s1 was read as ELG1 genotox inactive, FLuc counter inactive, NPC1 promoter act inactive and Rab9 promoter act inactive.
Cc1ccc(CSc2nnc(-c3ccc4c(c3)OCO4)o2)cc1 was read as ELG1 genotox inactive, FLuc counter inconclusive, NPC1 promoter act inactive, Rab9 promoter act inactive and SMN2 splice up inactive.
COc1ccc(/C=N/NC(=O)CCn2nnc3ccccc32)cc1 was read as ELG1 genotox inactive, FLuc counter 13µM, NPC1 promoter act inactive and Rab9 promoter act inactive.
`O=C(NCc1nc2ccccc2[nH]1)C1CCCCC1` gave ELG1 genotox inactive, FLuc counter inactive, NPC1 promoter act inactive, Rab9 promoter act inactive and SMN2 splice up inactive.
Screening Cc1ccc(C)c(OCc2cc(C(=O)N3C[C@@H](C)O[C@@H](C)C3)no2)c1 returned ELG1 genotox inconclusive, FLuc counter 6µM, NPC1 promoter act 2.2µM and Rab9 promoter act 1.6µM.
Oc1ccc(/C=N/Nc2ccnc3cc(Cl)ccc23)cc1O was read as ELG1 genotox inconclusive, FLuc counter 17µM, NPC1 promoter act inactive and Rab9 promoter act inactive.
For Cc1cc(=O)n2cc(-c3ccccc3)nc2[nH]1 the results were ELG1 genotox inactive, FLuc counter 12µM, NPC1 promoter act inactive and Rab9 promoter act inactive.
`CCNC(=O)CSc1nnc(-c2cccs2)o1` gave ELG1 genotox inactive, FLuc counter inactive, NPC1 promoter act inactive, Rab9 promoter act inactive and SMN2 splice up inactive.
For CC(c1ccccc1)c1nnc(N)s1 (stereo not drawn) the results were ELG1 genotox inactive, FLuc counter inactive, NPC1 promoter act inactive and Rab9 promoter act inactive.
O=C(Nc1ccc(F)cc1F)N1CCc2c(sc3c2CCCC3)C1c1ccc(F)cc1 (stereo not drawn) was read as FLuc counter inactive.
Screening CCc1ccc(NC(=O)COc2ccc(F)cc2C(=O)c2cnn(-c3ccccc3)c2)cc1 returned ELG1 genotox inactive, FLuc counter 10.7µM, NPC1 promoter act inactive and Rab9 promoter act inconclusive.
Screening O=C(CSc1nnc(-c2cccc(Cl)c2)o1)Nc1ccc2c(c1)OCCO2 returned ELG1 genotox 21µM, FLuc counter inactive, NPC1 promoter act 3.5µM, Rab9 promoter act 2.8µM and SMN2 splice up 11µM.
`CCOc1ccc(C(=O)c2cn(Cc3ccccc3)c3c(F)cc(F)cc3c2=O)cc1` gave FLuc counter inactive and SMN2 splice up inactive.
For CNC(=O)c1ccc(-c2ccc(OC)cc2)s1 the results were ELG1 genotox inconclusive, FLuc counter 6.7µM, NPC1 promoter act 1.3µM, Rab9 promoter act inactive and SMN2 splice up 18µM.
`C=CCN1C(=O)/C(=C/c2ccc(OC)cc2)S/C1=N/c1nccs1` gave ELG1 genotox inactive, FLuc counter inactive, NPC1 promoter act inactive, Rab9 promoter act inactive and SMN2 splice up inactive.
For CC(c1ccccc1)c1nnc(NC(=O)c2ccc3c(c2)OCO3)s1 (stereo not drawn) the results were ELG1 genotox inactive, FLuc counter inactive, NPC1 promoter act inactive and Rab9 promoter act inactive.
